Measured values reported in the supplement of paper PMC12340641.
Counter-ions that a name gives are not always drawn.

Columns and labels:
[1] = molecular target: IKZF1 (dCK*-IKZF1 fusion in HEK293FT) (UniProt Q13422); test: inhibition of IKZF1 HTRF signal (DMSO = 0%, pomalidomide 10 uM = 100%); higher = lower IKZF1 protein level; conditions: compound concentration: 5 uM, overnight (~20 h)
Summary of the method: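 For percent inhibition of IKZF1 signal, each plate was normalised to vehicle and to a reference degrader. Cells were HEK293FT stably expressing an IKZF1 fusion, plated at 2000/well in 384-well format and treated overnight at 37 °C with 5 μM compound, one well each. Lysates were probed overnight with a commercial HTRF total-IKZF1 antibody kit, with the 665/620 nm ratio background-subtracted and vehicle and degrader fixed at 0% and 100%.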

HEK293FT dCK*-only = test: relative growth in counter assay (no AraC = 100%, AraC + DMSO = 0%); higher = more growth rescue independent of IKZF1; conditions: compound concentration: 5 uM; AraC concentration: 0.3 uM; overnight pretreatment + 4 days AraC
Summary of the method: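 HEK293FT cells carrying only an engineered kinase construct were plated at 300 per well (384-well) and given 5 μM compound 2 h later. Following overnight at 37 °C, a nucleoside suicide substrate (0.3 μM) plus medium was added for 4 days. Hoechst 33342-stained nuclei were imaged and counted on day 5, with 100% assigned to wells without suicide substrate and 0% to substrate plus vehicle on each plate.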

HEK293FT dCK*-IKZF1 = test: relative growth recovery (pomalidomide 10 uM = 100%, DMSO = 0%); higher = more growth rescue (IKZF1 fusion degradation); conditions: compound concentration: 5 uM; AraC concentration: 0.3 uM; overnight pretreatment + 4 days AraC
Summary of the method: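 HEK293FT cells stably expressing a dCK*-IKZF1 fusion (300/well, 384-well) received 5 μM compound 2 h after seeding. After overnight at 37 °C they received a nucleoside suicide substrate at 0.3 μM plus medium for 4 days. On day 5, Hoechst 33342-stained nuclei were counted by whole-well imaging. Growth recovery was normalised per plate to a reference degrader (100%) and vehicle (0%); values are means of duplicates run on different days.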

IKZF1 (dCK*-IKZF1 fusion in HEK293FT), sequence (Q13422 whole entry, looked up, the tested form may be a part): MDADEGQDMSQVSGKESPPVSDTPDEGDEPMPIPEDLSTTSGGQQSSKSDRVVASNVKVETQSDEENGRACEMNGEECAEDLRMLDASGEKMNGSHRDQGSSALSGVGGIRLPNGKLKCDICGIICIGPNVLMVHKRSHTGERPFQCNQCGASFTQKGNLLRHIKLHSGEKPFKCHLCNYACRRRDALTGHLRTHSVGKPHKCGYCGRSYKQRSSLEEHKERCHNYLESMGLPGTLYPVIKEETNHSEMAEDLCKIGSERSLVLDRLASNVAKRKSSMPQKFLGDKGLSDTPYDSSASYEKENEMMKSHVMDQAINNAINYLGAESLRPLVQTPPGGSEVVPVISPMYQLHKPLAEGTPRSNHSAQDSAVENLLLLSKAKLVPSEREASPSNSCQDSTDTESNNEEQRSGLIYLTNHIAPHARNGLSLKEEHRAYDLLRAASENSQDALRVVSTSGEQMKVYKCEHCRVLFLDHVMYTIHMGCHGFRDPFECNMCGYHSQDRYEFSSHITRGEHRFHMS

Compound | inhibition of IKZF1 HTRF signal [1] [%] | relative growth in counter assay (HEK293FT dCK*-only) [%] | relative growth recovery (HEK293FT dCK*-IKZF1) [%]
OCCN1CCN(CCCN2c3ccccc3Sc3ccc(C(F)(F)F)cc32)CC1 [Fluphenazine  HCl] | -52.5 | 15.7 | 5.51
NC(=O)c1nnn(Cc2cc(Cl)c(C(=O)c3ccc(Cl)cc3)c(Cl)c2)c1N [carboxyamidotriazole] | -49.1 | -4.77 | -2.6
Nc1ccc(S(=O)(=O)Nc2ncccn2)cc1 | -27.2 | -9.24 | 2.56
CN[C@H]1CC[C@@H](c2ccc(Cl)c(Cl)c2)c2ccccc21 [Sertraline HCl] | 18.8 | -7.81 | -6.62
CO[C@@]12[C@@H]3NC3CN1C1=C(C(=O)C(N)=C(C)C1=O)[C@@H]2COC(N)=O (stereo not given in full) | -1.54 | -33.6 | -12.9
CC(C)[C@@H]1CC[C@@H](C)C[C@@H]1P(=O)(c1ccccc1)c1ccccc1 | -20.4 | 3.21 | -0.475
Nc1ncn([C@H]2C[C@H](O)[C@@H](CO)O2)c(=O)n1 [decitabine] | 27.4 | -31.5 | -10.8
COc1nccnc1NS(=O)(=O)c1ccc(N)cc1 [sulfametopyrazine] | 6.66 | -7.5 | -1.09
CC[C@H](C)[C@H]1O[C@]2(CC[C@@H]1C)C[C@@H]1C[C@@H](C/C=C(\C)[C@@H](O[C@H]3C[C@H](OC)[C@@H](O[C@H]4C[C@H](OC)[C@@H](O)[C@H](C)O4)[C@H](C)O3)[C@@H](C)/C=C/C=C3\CO[C@@H]4[C@H](O)C(C)=CC(C(=O)O1)[C@]34O)O2 (stereo not given in full) [Ivermectin] | -28.1 | -2.12 | 0.635
CN1CCCCC1CCN1c2ccccc2Sc2ccc(S(C)=O)cc21 (stereo not given) [mesoridazine besylate] | -49.8 | 10.8 | -0.555
